# “And” between values parts separate entries of the source, which are not always exact repeats. Equal values may be shown once. About 83,000 compounds went through this panel and 20% of them were active in at least one assay; those are over-represented in the sample as a whole.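 Method: cells in 96-well plates; compound added at one concentration; 48 h incubation; percent growth measured; values under 10 scored active.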 Some compounds were tested as several samples or in several runs, with calls that do not always agree. The source made the active and inactive calls.
# Tested on: UO-31 renal
# Test: NCI-60 one-dose screen, 48 h (100 = growth as untreated, 0 = no growth, -100 = all killed)
# Conditions: 10 µM
row,Compound,growth
1,Cc1cc(N(CCOS(C)(=O)=O)CCOS(C)(=O)=O)ccc1C=Nc1ccc(-c2nc(Cc3ccccc3)sc2C)cc1,22.2% (inactive)
2,O=[N+]([O-])c1cc[n+]([O-])cc1,93.6% (inactive)
3,CN(C)CCOC1(Cc2ccc(Cl)cc2Cl)CCC(C(C)(C)C)CC1 (configuration not stated),29.3% (inactive) and 30.2% (inactive)
4,COc1ccc(C(=O)C(CN(C)C)CN(C)C)cc1,17% (inactive)
5,CC1=CC(=C(c2ccc(N)cc2)c2ccc(N)cc2)C=CC1=N,32% (inactive) and 85.8% (inactive)
6,Cc1ccc(Sc2ccccc2N)cc1,81.5% (inactive)
7,C=C1C(=O)OC2CC1C(OC(C)=O)C/C(C)=C/CC/C(C)=C\CCC2(C)O (configuration not stated),-39.8% (active)

# Tested on: TK-10 renal
# Test: as above
# Conditions: 10 µM
row,Compound,growth
1,Cc1cc(N(CCOS(C)(=O)=O)CCOS(C)(=O)=O)ccc1C=Nc1ccc(-c2nc(Cc3ccccc3)sc2C)cc1,14.2% (inactive)
2,O=[N+]([O-])c1cc[n+]([O-])cc1,110% (inactive)
3,C#CCN(Cc1ccc2nc(N)[nH]c(=O)c2c1)c1ccc(C(=O)NC(CCC(=O)O)C(=O)O)cc1 (configuration not stated),78.5% (inactive)
4,CN(C)CCOC1(Cc2ccc(Cl)cc2Cl)CCC(C(C)(C)C)CC1 (configuration not stated),60.4% (inactive) and 61.9% (inactive)
5,COc1ccc(C(=O)C(CN(C)C)CN(C)C)cc1,15.7% (inactive)
6,CC1=CC(=C(c2ccc(N)cc2)c2ccc(N)cc2)C=CC1=N,38.2% (inactive) and 15.3% (inactive)
7,Cc1ccc(Sc2ccccc2N)cc1,98% (inactive)
8,C=C1C(=O)OC2CC1C(OC(C)=O)C/C(C)=C/CC/C(C)=C\CCC2(C)O (configuration not stated),-11.8% (active)

# Tested on: ACHN renal
# Test: as above
# Conditions: 10 µM
# Experimental: Growth inhibition of the ACHN human tumor cell line is measured as a screen for anti-cancer activity. Cells are grown in 96 well plates and exposed to the test compound for 48 hours. Compounds are tested at a single concentration, which is 10^-5 M for most compounds. The reported endpoint is percent growth (GI% or GIPRCNT), where numbers from 0 - 100% represent growth inhibition, and numbers from -100% - 0 represent cell death. For example, a value of 40 represents 60% growth inhibition. A value of 0 means no net growth occurred over the course of the experiment. A value of -40 indicates 40% of cells at the beginning of the experiment died by the end of the experiment. A value of -100 means all cells are dead at the end of the experiment.
# NCI-60 Human Tumor Cell Lines Screen was performed using the standard one-dose NCI protocol, which is described in more detail at https://dtp.cancer.gov/discovery_development/nci-60/default.htm.
# Compounds with GIPRCNT values below 10 were considered active. Activity score was based on GIPRCNT using the following formula: […]
# Score is 0 for GIPRCNT values of 100 or above, 50 for GIPRCNT values of 0, and 100 for GIPRCNT values of -100.
row,Compound,growth
1,Cc1cc(N(CCOS(C)(=O)=O)CCOS(C)(=O)=O)ccc1C=Nc1ccc(-c2nc(Cc3ccccc3)sc2C)cc1,-23.2% (active)
2,O=[N+]([O-])c1cc[n+]([O-])cc1,114% (inactive)
3,C#CCN(Cc1ccc2nc(N)[nH]c(=O)c2c1)c1ccc(C(=O)NC(CCC(=O)O)C(=O)O)cc1 (configuration not stated),30.1% (inactive)
4,CN(C)CCOC1(Cc2ccc(Cl)cc2Cl)CCC(C(C)(C)C)CC1 (configuration not stated),48.7% (inactive) and -4.79% (active)
5,COc1ccc(C(=O)C(CN(C)C)CN(C)C)cc1,-85.5% (active)
6,CC1=CC(=C(c2ccc(N)cc2)c2ccc(N)cc2)C=CC1=N,28.9% (inactive) and 58.6% (inactive)
7,Cc1ccc(Sc2ccccc2N)cc1,-20% (active)
8,C=C1C(=O)OC2CC1C(OC(C)=O)C/C(C)=C/CC/C(C)=C\CCC2(C)O (configuration not stated),-5.85% (active)

# Tested on: CAKI-1 renal
# Test: as above
# Conditions: 10 µM
row,Compound,growth
1,Cc1cc(N(CCOS(C)(=O)=O)CCOS(C)(=O)=O)ccc1C=Nc1ccc(-c2nc(Cc3ccccc3)sc2C)cc1,-32% (active)
2,O=[N+]([O-])c1cc[n+]([O-])cc1,106% (inactive)
3,C#CCN(Cc1ccc2nc(N)[nH]c(=O)c2c1)c1ccc(C(=O)NC(CCC(=O)O)C(=O)O)cc1 (configuration not stated),33.2% (inactive)
4,CN(C)CCOC1(Cc2ccc(Cl)cc2Cl)CCC(C(C)(C)C)CC1 (configuration not stated),36.2% (inactive) and 22.1% (inactive)
5,COc1ccc(C(=O)C(CN(C)C)CN(C)C)cc1,-84.8% (active)
6,CC1=CC(=C(c2ccc(N)cc2)c2ccc(N)cc2)C=CC1=N,65.5% (inactive)
7,Cc1ccc(Sc2ccccc2N)cc1,62.5% (inactive)
8,C=C1C(=O)OC2CC1C(OC(C)=O)C/C(C)=C/CC/C(C)=C\CCC2(C)O (configuration not stated),16% (inactive)

# Tested on: A498 renal
# Test: as above
# Conditions: 10 µM
row,Compound,growth
1,Cc1cc(N(CCOS(C)(=O)=O)CCOS(C)(=O)=O)ccc1C=Nc1ccc(-c2nc(Cc3ccccc3)sc2C)cc1,-48.7% (active)
2,O=[N+]([O-])c1cc[n+]([O-])cc1,93.8% (inactive)
3,C#CCN(Cc1ccc2nc(N)[nH]c(=O)c2c1)c1ccc(C(=O)NC(CCC(=O)O)C(=O)O)cc1 (configuration not stated),110% (inactive)
4,CN(C)CCOC1(Cc2ccc(Cl)cc2Cl)CCC(C(C)(C)C)CC1 (configuration not stated),63.9% (inactive) and 63.3% (inactive)
5,COc1ccc(C(=O)C(CN(C)C)CN(C)C)cc1,99% (inactive)
6,CC1=CC(=C(c2ccc(N)cc2)c2ccc(N)cc2)C=CC1=N,-7.24% (active) and 57.3% (inactive)
7,Cc1ccc(Sc2ccccc2N)cc1,118% (inactive)
8,C=C1C(=O)OC2CC1C(OC(C)=O)C/C(C)=C/CC/C(C)=C\CCC2(C)O (configuration not stated),87.3% (inactive)

# Tested on: CCRF-CEM leukemia
# Test: as above
# Conditions: 10 µM
row,Compound,growth
1,Cc1cc(N(CCOS(C)(=O)=O)CCOS(C)(=O)=O)ccc1C=Nc1ccc(-c2nc(Cc3ccccc3)sc2C)cc1,23.4% (inactive)
2,O=[N+]([O-])c1cc[n+]([O-])cc1,121% (inactive)
3,C#CCN(Cc1ccc2nc(N)[nH]c(=O)c2c1)c1ccc(C(=O)NC(CCC(=O)O)C(=O)O)cc1 (configuration not stated),22.5% (inactive)
4,CN(C)CCOC1(Cc2ccc(Cl)cc2Cl)CCC(C(C)(C)C)CC1 (configuration not stated),4.16% (active) and -9.84% (active)
5,COc1ccc(C(=O)C(CN(C)C)CN(C)C)cc1,36.3% (inactive)
6,CC1=CC(=C(c2ccc(N)cc2)c2ccc(N)cc2)C=CC1=N,19.3% (inactive) and 35.8% (inactive)
7,Cc1ccc(Sc2ccccc2N)cc1,88.2% (inactive)
8,C=C1C(=O)OC2CC1C(OC(C)=O)C/C(C)=C/CC/C(C)=C\CCC2(C)O (configuration not stated),-17.1% (active)

# — PubChem BioAssay (NCI)
